Measurements reported in PubChem BioAssay.
Values without a mark were called inactive. The rule behind the calls is not given here.

Test: hESC survival regulators, cell-based (AID 493140);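 note: cells exposed to compounds for four days before counting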
Settings: human embryonic stem cell survival screen; stronger effect = higher value

Compound | survival
CCc1c(C)[nH]c2c1C(=O)C(CN1CCOCC1)CC2 (stereo unspecified) | 6.5
O=C(O)[C@@H]1[C@H]2C[C@H]3c4[nH]c5ccccc5c4CCN3C[C@@H]2CC[C@@H]1O | 2.42
CC(C)N=C(N)/N=C(\N)Nc1ccc(Cl)cc1 | 3
CN1CCC(=C2c3ccccc3CCc3sccc32)CC1 | 5.08
Cc1cccc(C)c1NC(=O)C(C)N (stereo unspecified) | 11.7
Nc1ncnc2c1ncn2[C@@H]1O[C@H](COP(=O)(O)O)[C@@H](O)[C@H]1O | 7.33
Cc1c(Nc2ncccc2C(=O)O)cccc1C(F)(F)F | 3.67
O=C1C(=O)c2ccccc2C(O)=C1C1CCC(c2ccc(Cl)cc2)CC1 (stereo unspecified) | 8.83
CC[C@]12CCCN3CCc4c(n(c5ccccc45)[C@@](O)(C(=O)OC)C1)[C@@H]32 | 10.1
CCN(CCCc1ccccc1)CCCc1ccccc1 | 6.17
Cc1nccn1CC1CCc2c(c3ccccc3n2C)C1=O (stereo unspecified) | 36.2
CC(C)NCC(O)COc1ccc(COCCOC(C)C)cc1 (stereo unspecified) | 6.5
Nc1[nH]c(=O)ncc1F | 2.42
CCC1=C(C)CN(C(=O)NCCc2ccc(S(=O)(=O)NC(=O)NC3CCC(C)CC3)cc2)C1=O (stereo unspecified) | 5.08
COc1cccc2c1C(=O)c1c(O)c3c(c(O)c1C2=O)C[C@@](O)(C(=O)CO)C[C@@H]3O[C@H]1C[C@H](N)[C@H](O)[C@H](C)O1 | 0.167
Cc1cc2c(C(C)C)c(O)c(O)c(C=O)c2c(O)c1-c1c(C)cc2c(C(C)C)c(O)c(O)c(C=O)c2c1O | 5.5
